Data on 30 molecules can be found in PubChem BioAssay (EPA / NIEHS).

Active and inactive are the calls of the source. Rule for the calls: active = hit-call score of the fitted dose curve at least 0.9, where 1 is the maximum; inactive = score below 0.9.

Chain of Cytochrome P450 3A4 (Homo sapiens) (P08684 whole entry, looked up): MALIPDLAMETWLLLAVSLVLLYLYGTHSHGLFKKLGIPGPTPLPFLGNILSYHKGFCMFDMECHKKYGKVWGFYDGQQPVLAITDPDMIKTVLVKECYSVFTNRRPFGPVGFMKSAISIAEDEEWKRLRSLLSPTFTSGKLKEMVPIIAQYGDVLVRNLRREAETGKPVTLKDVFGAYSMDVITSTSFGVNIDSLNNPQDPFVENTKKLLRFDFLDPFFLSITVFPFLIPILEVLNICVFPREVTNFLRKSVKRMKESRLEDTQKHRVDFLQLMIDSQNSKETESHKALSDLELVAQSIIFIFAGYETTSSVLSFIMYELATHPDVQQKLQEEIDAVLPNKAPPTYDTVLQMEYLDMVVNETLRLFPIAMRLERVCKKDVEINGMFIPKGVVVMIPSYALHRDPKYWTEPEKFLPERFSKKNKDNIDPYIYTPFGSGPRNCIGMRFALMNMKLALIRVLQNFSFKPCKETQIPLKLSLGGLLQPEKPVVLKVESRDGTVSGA

Read-out in the first assay: Cytochrome P450 3A4 (Homo sapiens) (UniProt P08684)
Description: LTEA_HepaRG_CYP3A4: Life Technologies and Expression Analysis (LTEA) Assay for CYP3A4 using HepaRG (AID 2283487). The conditions noted are these: mRNA level, 48 h; actives raise or lower the signal. A digest of the protocol: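 CYP3A4 transcript measured by TaqMan qRT-PCR and normalized to three housekeeping genes after 48 h chemical exposure of human HepaRG cells. Top concentration 100 uM, half-log steps, 0.5% DMSO vehicle; gain or loss fitted against DMSO baseline.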
Regarding `CC(C)=CCCC(C)=CC=O`, the outcome was inactive.

Consider `O=C(NS(=O)(=O)/C=C/c1ccccc1)c1ccc(F)cc1Cl`, for which the AC50 (as a rule, the concentration giving half of the maximal activity seen) is 11.3 µM (active).

With `CCCCC(CC)COC(=O)c1ccc(C(=O)OCC(CC)CCCC)cc1` (stereo not given), the molecule was called inactive.

Consider `Cc1c(-c2cccnc2)c2ccccc2n1CCCCC(=O)O`, for which the call was inactive.

Turning to `Oc1ccc2c(c1)-c1ccccc1C2`, the call was inactive.

As for `CC(C)CCCCCCOC(=O)c1ccc(C(=O)OCCCCCCC(C)C)c(C(=O)OCCCCCCC(C)C)c1`, the call was inactive.

`CC(C)CC(C)(O)C#CC(C)(O)CC(C)C` (stereo not given): the AC50 was 19.4 µM (active).

On to `CCOC(=O)COc1ccc2c(c1)CC(NCC(O)c1cccc(Cl)c1)CC2` (stereo not given), for which the molecule was called inactive.

Regarding `CCn1nc(Cc2ccccc2)cc1C1CCN(C[C@H]2C[C@H](N(C)[C@@H](C(=O)O)C(C)C)C[C@@H]2c2cccc(F)c2)CC1`, the call was inactive.

Regarding `COC(=O)CC(=O)OC`, the AC50 was 2.53 µM (active).

Read-out in another assay: DNA damage-inducible transcript 3 (DDIT3), DDIT3 (gene 1649)
The assay can be described thus: LTEA_HepaRG_DDIT3: Life Technologies and Expression Analysis (LTEA) Assay for DNA damage-inducible transcript 3 (DDIT3) using HepaRG (AID 2283488). The conditions noted are these: mRNA level, 48 h; actives raise or lower the signal. In short, it runs like this: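 qRT-PCR readout (Fluidigm TaqMan), housekeeping-normalized to ACTB, GAPDH, POLR2A. HepaRG cells, 48 h exposure, 8-point half-log series from 100 uM in 0.5% DMSO, duplicates. Gain or loss of signal fitted against DMSO baseline.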
On to `CCC(C)(C)C(=O)O[C@H]1C[C@@H](C)C=C2C=C[C@H](C)[C@H](CC[C@@H]3C[C@@H](O)CC(=O)O3)[C@H]21`, for which the molecule was classed as inactive.

For the molecule `CC(C)(O)c1coc(S(=O)(=O)NC(=O)Nc2c3c(cc4c2CCC4)CCC3)c1`, the molecule was classed as inactive.

In the case of `Cn1cnc([N+](=O)[O-])c1Sc1ncnc2nc[nH]c12`, the AC50 was 9.59 µM (active).

For the molecule `CC[C@H](C)C(=O)O[C@H]1C[C@@H](C)C=C2C=C[C@H](C)[C@H](CC[C@@H]3C[C@@H](O)CC(=O)O3)[C@H]21`, the result was inactive.

For the molecule `CCOCCOCCOCCO`, the molecule was called inactive.

On to `CC(C)=CCC/C(C)=C\CO`, for which the molecule was classed as inactive.

On to `O=C(CCCCCCCCc1cccnc1)N1CCC(C=C(c2ccccc2)c2ccccc2)CC1`, for which the AC50 is 22.1 µM (active).

Turning to `CCOC(=O)CC(CC(=O)OCC)(OC(C)=O)C(=O)OCC`, the result was inactive.

In the case of `Cc1ccc(O)cc1`, the call was inactive.

With `Cc1ccc(C)c(O)c1`, the result was inactive.

As for `CCCCC(CC)COC(=O)CCCCCCCCC(=O)OCC(CC)CCCC` (stereo not given), the call was inactive.

Turning to `O=C(O)c1cc(N=Nc2ccc(S(=O)(=O)Nc3ccccn3)cc2)ccc1O`, the result was inactive.

With `CCN(C(=O)c1cc(C)cc(OC[C@H](C)Nc2ccncc2)c1)C(C)C`, the AC50 was 48 µM (active).

Regarding `CC(C)=CCC/C(C)=C/CO`, the outcome was inactive.

In the case of `CC(=O)OC[C@H]1O[C@@](COC(C)=O)(O[C@H]2O[C@H](COC(C)=O)[C@@H](OC(C)=O)[C@H](OC(C)=O)[C@H]2OC(C)=O)[C@@H](OC(C)=O)[C@@H]1OC(C)=O`, the molecule was called inactive.

As to `CCCCCCc1ccc(O)cc1O`, the call was inactive.

As for `CN(C)c1ccc(Cc2ccc(N(C)C)cc2)cc1`, the molecule was called inactive.

On to `Cc1[nH]cnc1C[C@H]1CCc2c(C)c3ccccc3n2C1=O`, for which the AC50 was 27.4 µM (active).

For `O=C(O)c1cccc(Oc2ccccc2)c1`, the outcome was inactive.

For the molecule `CC(C)=CCCC(C)=CC=O`, the result was inactive.

As for `O=C(NS(=O)(=O)/C=C/c1ccccc1)c1ccc(F)cc1Cl`, the molecule was classed as inactive.

For `CCCCC(CC)COC(=O)c1ccc(C(=O)OCC(CC)CCCC)cc1` (stereo not given), the call was inactive.

For `Cc1c(-c2cccnc2)c2ccccc2n1CCCCC(=O)O`, the result was inactive.

As to `Oc1ccc2c(c1)-c1ccccc1C2`, the molecule was called inactive.

Regarding `NC(=O)NO`, the result was inactive.

Turning to `CC(C)CCCCCCOC(=O)c1ccc(C(=O)OCCCCCCC(C)C)c(C(=O)OCCCCCCC(C)C)c1`, the molecule was called inactive.

For `CC(C)CC(C)(O)C#CC(C)(O)CC(C)C` (stereo not given), the result was inactive.

In the case of `CCOC(=O)COc1ccc2c(c1)CC(NCC(O)c1cccc(Cl)c1)CC2` (stereo not given), the result was inactive.

As to `CCn1nc(Cc2ccccc2)cc1C1CCN(C[C@H]2C[C@H](N(C)[C@@H](C(=O)O)C(C)C)C[C@@H]2c2cccc(F)c2)CC1`, the AC50 was 50 µM (active).

With `COC(=O)CC(=O)OC`, the result was inactive.

Read-out in another assay: Pro-epidermal growth factor (Homo sapiens) (UniProt P01133)
The assay can be described thus: LTEA_HepaRG_EGF: Life Technologies and Expression Analysis (LTEA) Assay for Epidermal growth factor (EGF) using HepaRG (AID 2283489). The conditions noted are these: mRNA level, 48 h; actives raise or lower the signal. A digest of the protocol: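 HepaRG, 48 h dosing, 100 uM top, half-log x8, 0.5% DMSO. Readout: TaqMan qRT-PCR (Fluidigm array), housekeeping-normalized. Gain or loss of signal fit vs DMSO.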
On to `CC(C)(O)c1coc(S(=O)(=O)NC(=O)Nc2c3c(cc4c2CCC4)CCC3)c1`, for which the call was inactive.

For the molecule `Cn1cnc([N+](=O)[O-])c1Sc1ncnc2nc[nH]c12`, the molecule was called inactive.

With `CC[C@H](C)C(=O)O[C@H]1C[C@@H](C)C=C2C=C[C@H](C)[C@H](CC[C@@H]3C[C@@H](O)CC(=O)O3)[C@H]21`, the outcome was inactive.

For the molecule `CC(C)=CCC/C(C)=C\CO`, the molecule was called inactive.

For `Cc1ccc(O)cc1`, the molecule was classed as inactive.

As for `O=C(O)c1cc(N=Nc2ccc(S(=O)(=O)Nc3ccccn3)cc2)ccc1O`, the outcome was inactive.

With `CC(C)=CCC/C(C)=C/CO`, the outcome was inactive.

Consider `Cc1[nH]cnc1C[C@H]1CCc2c(C)c3ccccc3n2C1=O`, for which the outcome was inactive.

On to `CCCCC(CC)COC(=O)c1ccc(C(=O)OCC(CC)CCCC)cc1` (stereo not given), for which the molecule was called inactive.

Read-out in another assay: Early growth response protein 1 (EGR1) transcription factor, EGR1 (gene 1958)
The assay can be described thus: LTEA_HepaRG_EGR1: Life Technologies and Expression Analysis (LTEA) Assay for Early growth response protein 1 (EGR1) transcription factor using HepaRG (AID 2283490). The conditions noted are these: mRNA level, 48 h; actives raise or lower the signal. In short, it runs like this:
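EGR1 transcript levels quantified by qRT-PCR (Fluidigm arrays) against three housekeeping genes after 48 h chemical exposure of HepaRG cells. Eight-point half-log series topping at 100 uM, 0.5% DMSO vehicle, analyzed for gain or loss.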
On to `CC(C)=CCC/C(C)=C\CO`, for which the call was inactive.

In the case of `O=C(O)c1cc(N=Nc2ccc(S(=O)(=O)Nc3ccccn3)cc2)ccc1O`, the molecule was classed as inactive.

`Cc1[nH]cnc1C[C@H]1CCc2c(C)c3ccccc3n2C1=O`: the AC50 was 70.2 µM (active).

For the molecule `CCCCC(CC)COC(=O)c1ccc(C(=O)OCC(CC)CCCC)cc1` (stereo not given), the molecule was called inactive.

As to `NC(=O)NO`, the molecule was classed as inactive.

For the molecule `CC(C)CCCCCCOC(=O)c1ccc(C(=O)OCCCCCCC(C)C)c(C(=O)OCCCCCCC(C)C)c1`, the call was inactive.

Read-out in another assay: Ezrin (EZR), EZR (gene 7430)
The assay can be described thus: LTEA_HepaRG_EZR: Life Technologies and Expression Analysis (LTEA) Assay for Ezrin (EZR) using HepaRG (AID 2283491). The conditions noted are these: mRNA level, 48 h; actives raise or lower the signal. A digest of the protocol:
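HepaRG, 48 h chemical exposure, 8-pt half-log series from 100 uM, 0.5% DMSO vehicle, duplicates. Read-out: EZR mRNA by TaqMan qRT-PCR (Fluidigm array), housekeeping-normalized; bidirectional curve fit vs DMSO baseline.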
In the case of `CCC(C)(C)C(=O)O[C@H]1C[C@@H](C)C=C2C=C[C@H](C)[C@H](CC[C@@H]3C[C@@H](O)CC(=O)O3)[C@H]21`, the result was inactive.

Take `CC(C)(O)c1coc(S(=O)(=O)NC(=O)Nc2c3c(cc4c2CCC4)CCC3)c1`: the molecule was called inactive.

Consider `Cn1cnc([N+](=O)[O-])c1Sc1ncnc2nc[nH]c12`, for which the call was inactive.

Turning to `CC[C@H](C)C(=O)O[C@H]1C[C@@H](C)C=C2C=C[C@H](C)[C@H](CC[C@@H]3C[C@@H](O)CC(=O)O3)[C@H]21`, the outcome was inactive.

For the molecule `CCOCCOCCOCCO`, the molecule was called inactive.

Consider `CC(C)=CCC/C(C)=C\CO`, for which the result was inactive.

For `O=C(CCCCCCCCc1cccnc1)N1CCC(C=C(c2ccccc2)c2ccccc2)CC1`, the half-maximal activity concentration (AC50) is 13.1 µM (active).

For `CCOC(=O)CC(CC(=O)OCC)(OC(C)=O)C(=O)OCC`, the call was inactive.

Regarding `Cc1ccc(O)cc1`, the call was inactive.

As to `Cc1ccc(C)c(O)c1`, the call was inactive.

Take `CCCCC(CC)COC(=O)CCCCCCCCC(=O)OCC(CC)CCCC` (stereo not given): the result was inactive.

As for `O=C(O)c1cc(N=Nc2ccc(S(=O)(=O)Nc3ccccn3)cc2)ccc1O`, the molecule was called inactive.

Regarding `CCN(C(=O)c1cc(C)cc(OC[C@H](C)Nc2ccncc2)c1)C(C)C`, the call was inactive.

`CC(C)=CCC/C(C)=C/CO`: the molecule was classed as inactive.

For the molecule `CC(=O)OC[C@H]1O[C@@](COC(C)=O)(O[C@H]2O[C@H](COC(C)=O)[C@@H](OC(C)=O)[C@H](OC(C)=O)[C@H]2OC(C)=O)[C@@H](OC(C)=O)[C@@H]1OC(C)=O`, the result was inactive.

As for `CCCCCCc1ccc(O)cc1O`, the molecule was called inactive.

For the molecule `CN(C)c1ccc(Cc2ccc(N(C)C)cc2)cc1`, the result was inactive.

In the case of `Cc1[nH]cnc1C[C@H]1CCc2c(C)c3ccccc3n2C1=O`, the AC50 is 11.8 µM (active).

`O=C(O)c1cccc(Oc2ccccc2)c1`: the molecule was called inactive.

On to `CC(C)=CCCC(C)=CC=O`, for which the molecule was called inactive.

Turning to `O=C(NS(=O)(=O)/C=C/c1ccccc1)c1ccc(F)cc1Cl`, the call was inactive.

Take `CCCCC(CC)COC(=O)c1ccc(C(=O)OCC(CC)CCCC)cc1` (stereo not given): the call was inactive.

Take `Cc1c(-c2cccnc2)c2ccccc2n1CCCCC(=O)O`: the result was inactive.

For the molecule `Oc1ccc2c(c1)-c1ccccc1C2`, the molecule was called inactive.

Consider `NC(=O)NO`, for which the outcome was inactive.

Regarding `CC(C)CCCCCCOC(=O)c1ccc(C(=O)OCCCCCCC(C)C)c(C(=O)OCCCCCCC(C)C)c1`, the result was inactive.

Take `CC(C)CC(C)(O)C#CC(C)(O)CC(C)C` (stereo not given): the result was inactive.

Regarding `CCOC(=O)COc1ccc2c(c1)CC(NCC(O)c1cccc(Cl)c1)CC2` (stereo not given), the call was inactive.

Turning to `CCn1nc(Cc2ccccc2)cc1C1CCN(C[C@H]2C[C@H](N(C)[C@@H](C(=O)O)C(C)C)C[C@@H]2c2cccc(F)c2)CC1`, the outcome was inactive.

As to `COC(=O)CC(=O)OC`, the result was inactive.
